Measured values published in PubChem BioAssay AID1159580 (chemical genetic matrix, 2015).
“And” between values parts separate entries of the source, which are not always exact repeats. Equal values may be shown once. The whole screen tested about 5,500 compounds, of which about 2,000 (36%) were called active. Another 18% or so got no clear call; they are omitted. Rule as the data show it: active = normalized growth mostly below about 0.91 (no sharp cut-off); inconclusive = no clear call, values can overlap the other calls; inactive = mostly above about 0.92. The list shows a part of the results.

Assay: chemical genetic growth profiling, strain panel (AID 1159580);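 also: tested at 20 µM; growth read once vehicle control cultures reached saturation at 30 °C; 1 = growth at the plate median or of vehicle wells; lower values mean less growth of the strain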
Details: growth OD
[1] = S. cerevisiae deletion strains, locus YAL013W, strain DEP1, stronger effect = lower value
[2] = S. cerevisiae deletion strains, locus YBR229C, strain ROT2, stronger effect = lower value
[3] = S. cerevisiae deletion strains, locus YDL101C, strain DUN1, stronger effect = lower value
[4] = S. cerevisiae deletion strains, locus YDR150W, strain NUM1, stronger effect = lower value
[5] = S. cerevisiae deletion strains, locus YEL061C, strain CIN8, stronger effect = lower value
[6] = S. cerevisiae deletion strains, locus YGR078C, strain PAC10, stronger effect = lower value
[7] = S. cerevisiae deletion strains, locus YHR030C, strain SLT2, stronger effect = lower value
[8] = S. cerevisiae deletion strains, locus YHR087W, strain rtc3, stronger effect = lower value
[9] = S. cerevisiae deletion strains, locus YJR043C, strain POL32, stronger effect = lower value
[10] = S. cerevisiae deletion strains, locus YJR075W, strain HOC1, stronger effect = lower value
[11] = S. cerevisiae deletion strains, locus YLR039C, strain RIC1, stronger effect = lower value
[12] = S. cerevisiae deletion strains, locus YLR058C, strain SHM2 (second series), stronger effect = lower value
[13] = S. cerevisiae deletion strains, locus YLR085C, strain ARP6, stronger effect = lower value
[14] = S. cerevisiae deletion strains, locus YLR262C, strain YPT6, stronger effect = lower value
[15] = S. cerevisiae deletion strains, locus YML094W, strain GIM5, stronger effect = lower value
[16] = S. cerevisiae deletion strains, locus YMR219W, strain ESC1, stronger effect = lower value
[17] = S. cerevisiae deletion strains, locus YMR263W, strain SAP30, stronger effect = lower value
[18] = S. cerevisiae deletion strains, locus YNL153C, strain GIM3, stronger effect = lower value
[19] = S. cerevisiae deletion strains, locus YNL298W, strain CLA4 (second series), stronger effect = lower value
[20] = S. cerevisiae deletion strains, locus YNL322C, strain KRE1, stronger effect = lower value
[21] = S. cerevisiae deletion strains, locus YNR030W, strain Alg12, stronger effect = lower value
[22] = S. cerevisiae deletion strains, locus YPL055C, strain LGE1, stronger effect = lower value
[23] = S. cerevisiae deletion strains, locus YPL241C, strain CIN2, stronger effect = lower value
[24] = S. cerevisiae deletion strains, locus YPR135W, strain CTF4, stronger effect = lower value

Measured: normalized growth

O=C(NCCSCc1ccco1)Nc1cc(Cl)cc(Cl)c1
0.822 (inactive) and 0.683 (active): [7]
active: [1] 0.915 | S. cerevisiae deletion strains, locus YDL134C, strain PPH21, stronger effect = lower value 0.724 | [11] 0.769 | S. cerevisiae deletion strains, locus YLR113W, strain HOG1, stronger effect = lower value 0.842 | [14] 0.759 | S. cerevisiae deletion strains, locus YPL256C, strain CLN2, stronger effect = lower value 0.818
inactive: S. cerevisiae deletion strains, locus YAR019C, strain CDC15, stronger effect = lower value 0.958 | S. cerevisiae deletion strains, locus YBL105C, strain PKC1, stronger effect = lower value 0.96 | S. cerevisiae deletion strains, locus YBR135W, strain CKS1, stronger effect = lower value 0.954 | S. cerevisiae deletion strains, locus YBR136W, strain MEC1, stronger effect = lower value 0.963 | S. cerevisiae deletion strains, locus YBR160W, strain CDC28, stronger effect = lower value 0.957 | [2] 0.976 | S. cerevisiae deletion strains, locus YDL017W, strain CDC7, stronger effect = lower value 0.956 | S. cerevisiae deletion strains, locus YDL028C, strain MPS1, stronger effect = lower value 0.966 | [3] 0.97 and 0.977 | S. cerevisiae deletion strains, locus YDL108W, strain KIN28, stronger effect = lower value 0.958 | S. cerevisiae deletion strains, locus YDL132W, strain cdc53, stronger effect = lower value 0.949 | S. cerevisiae deletion strains, locus YDL214C, strain PRR2, stronger effect = lower value 0.894 | S. cerevisiae deletion strains, locus YDR052C, strain DBF4, stronger effect = lower value 0.972 | S. cerevisiae deletion strains, locus YDR054C, strain cdc34, stronger effect = lower value 0.942 | [4] 0.908 | S. cerevisiae deletion strains, locus YDR226W, strain ADK1, stronger effect = lower value 0.965 | S. cerevisiae deletion strains, locus YDR477W, strain SNF1, stronger effect = lower value 0.885 | [5] 0.984 | S. cerevisiae deletion strains, locus YER123W, strain YCK3, stronger effect = lower value 0.842 | S. cerevisiae deletion strains, locus YER133W, strain GLC7, stronger effect = lower value 0.895 | S. cerevisiae deletion strains, locus YFL009W, strain cdc4, stronger effect = lower value 0.956 | S. cerevisiae deletion strains, locus YFL029C, strain CAK1, stronger effect = lower value 0.951 | S. cerevisiae deletion strains, locus YFR003C, strain YPI1, stronger effect = lower value 0.962 | S. cerevisiae deletion strains, locus YFR019W, strain FAB1, stronger effect = lower value 0.897 | S. cerevisiae deletion strains, locus YFR028C, strain CDC14, stronger effect = lower value 0.956 | S. cerevisiae deletion strains, locus YGR040W, strain KSS1, stronger effect = lower value 0.893 | S. cerevisiae deletion strains, locus YGR052W, strain FMP48, stronger effect = lower value 0.967 | [6] 0.957 | S. cerevisiae deletion strains, locus YGR092W, strain DBF2, stronger effect = lower value 0.914 | S. cerevisiae deletion strains, locus YHR079C, strain IRE1, stronger effect = lower value 0.853 | S. cerevisiae deletion strains, locus YHR082C, strain KSP1, stronger effect = lower value 0.866 | [8] 0.966 | S. cerevisiae deletion strains, locus YHR205W, strain SCH9, stronger effect = lower value 0.86 | S. cerevisiae deletion strains, locus YIL147C, strain SLN1, stronger effect = lower value 0.955 | S. cerevisiae deletion strains, locus YJL095W, strain BCK1, stronger effect = lower value 0.815 | S. cerevisiae deletion strains, locus YJL128C, strain PBS2, stronger effect = lower value 0.928 | S. cerevisiae deletion strains, locus YJL157C, strain FAR1, stronger effect = lower value 0.893 | S. cerevisiae deletion strains, locus YJR016C, strain ILV3, stronger effect = lower value 0.96 | [9] 0.932 | S. cerevisiae deletion strains, locus YJR066W, strain TOR1 (second series), stronger effect = lower value 0.946 | S. cerevisiae deletion strains, locus YJR066W, strain TOR1, stronger effect = lower value 0.824 | [10] 0.958 | S. cerevisiae deletion strains, locus YKL048C, strain ELM1, stronger effect = lower value 0.934 | S. cerevisiae deletion strains, locus YKL067W, strain YNK1, stronger effect = lower value 0.898 | S. cerevisiae deletion strains, locus YKL101W, strain HSL1, stronger effect = lower value 0.911 | S. cerevisiae deletion strains, locus YKL193C, strain SDS22, stronger effect = lower value 0.942 | S. cerevisiae deletion strains, locus YKL203C, strain TOR2, stronger effect = lower value 0.916 | [12] 0.953 | [13] 0.865 | S. cerevisiae deletion strains, locus YLR133W, strain CKI1, stronger effect = lower value 0.893 | S. cerevisiae deletion strains, locus YLR403W, strain SFP1, stronger effect = lower value 0.868 | S. cerevisiae deletion strains, locus YML070W, strain DAK1, stronger effect = lower value 0.879 | [15] 0.918 | S. cerevisiae deletion strains, locus YMR001C, strain CDC5, stronger effect = lower value 0.954 | S. cerevisiae deletion strains, locus YMR205C, strain PFK2 (second series), stronger effect = lower value 0.914 | [16] 0.976 | [17] 0.917 | S. cerevisiae deletion strains, locus YMR277W, strain FCP1, stronger effect = lower value 0.952 | S. cerevisiae deletion strains, locus YNL006W, strain LST8, stronger effect = lower value 0.951 | S. cerevisiae deletion strains, locus YNL020C, strain ARK1, stronger effect = lower value 0.879 | [18] 0.97 | S. cerevisiae deletion strains, locus YNL161W, strain CBK1, stronger effect = lower value 0.96 | S. cerevisiae deletion strains, locus YNL183C, strain NPR1, stronger effect = lower value 0.845 | S. cerevisiae deletion strains, locus YNL207W, strain RIO2, stronger effect = lower value 0.943 | S. cerevisiae deletion strains, locus YNL222W, strain SSU72, stronger effect = lower value 0.953 | [19] 0.879 | S. cerevisiae deletion strains, locus YNL307C, strain MCK1 (second series), stronger effect = lower value 0.888 | [20] 0.96 | [21] 0.897 | S. cerevisiae deletion strains, locus YOL078W, strain AVO1, stronger effect = lower value 0.948 | S. cerevisiae deletion strains, locus YOL136C, strain PFK27, stronger effect = lower value 0.853 | S. cerevisiae deletion strains, locus YOR061W, strain CKA2, stronger effect = lower value 0.9 | S. cerevisiae deletion strains, locus YOR119C, strain RIO1, stronger effect = lower value 0.954 | S. cerevisiae deletion strains, locus YOR231W, strain MKK1, stronger effect = lower value 0.863 | S. cerevisiae deletion strains, locus YOR329C, strain SCD5, stronger effect = lower value 0.956 | S. cerevisiae deletion strains, locus YPL031C, strain PHO85, stronger effect = lower value 0.872 | [22] 0.858 | S. cerevisiae deletion strains, locus YPL153C, strain RAD53, stronger effect = lower value 0.894 | S. cerevisiae deletion strains, locus YPL204W, strain HRR25, stronger effect = lower value 0.867 | S. cerevisiae deletion strains, locus YPL209C, strain IPL1, stronger effect = lower value 0.958 | [23] 0.937 | S. cerevisiae deletion strains, locus YPR025C, strain CCL1, stronger effect = lower value 0.952 | S. cerevisiae deletion strains, locus YPR106W, strain ISR1, stronger effect = lower value 0.959 | S. cerevisiae deletion strains, locus YPR111W, strain DBF20, stronger effect = lower value 0.957 | [24] 0.841 | S. cerevisiae deletion strains, strain NNK1, stronger effect = lower value 0.952 | S. cerevisiae deletion strains, strain TSCII, stronger effect = lower value 0.954

O=C(NCCSCc1ccc(Cl)cc1)c1ccc(Cl)cc1
inactive: [1] 0.941 | [3] 0.915 | [4] 0.925 | [5] 1.02 | [9] 0.948 | [10] 0.954 | [11] 1.09 | [12] 0.972 | [14] 1.01 | [15] 0.881 | [17] 0.954 | S. cerevisiae deletion strains, locus YMR307W, strain GAS1, stronger effect = lower value 0.849 | S. cerevisiae deletion strains, locus YNL128W, strain TEP1, stronger effect = lower value 0.965 | [20] 0.961 | [21] 0.936 | [22] 0.893 | [23] 1.03 | [24] 1.07
active: [2] 0.919 | [6] 0.902 | [7] 0.0946 | [8] 0.903 | S. cerevisiae deletion strains, locus YJL187C, strain SWE1, stronger effect = lower value 0.897 | [13] 0.724 | [16] 0.932 | [18] 0.907 | [19] 0.684 | S. cerevisiae strains, strain wild type, stronger effect = lower value 0.887
